Reference: PubChem BioAssay (NCATS)
Results filed as inconclusive are left out. Activity calls are given as the source filed them. Calls come from the whole dose curve; as a rule, active = well fitted curve in the direction sought with a large enough effect; inconclusive = small, poorly fitted or top-dose-only effect, or another doubt; inactive = no such curve, though single readings can be large; an effect the other way counts as inactive or inconclusive.

What was measured:
[1] = molecular target: Protein phosphatase 1D (Homo sapiens) (UniProt O15297); assay: RapidFire Mass Spectrometry qHTS Assay for Modulators of WT P53-Induced Phosphatase 1 (WIP1) (AID 1347424); conditions: WIP1 dephosphorylation of phosphopeptide, RapidFire MS; series mostly up to 63 µM;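 note: amount of dephosphorylated VEPPL-S-QETFS peptide product formed by WIP1; plate controls were DMSO wells for no effect and GSK830371 inhibitor control at 10 µM for full effect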
Outline: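 RapidFire mass spectrometry measured dephosphorylated peptide after 5 min room-temperature reaction of 2 uM VEPPL-pS-QETFS with 10 nM WIP1 (50 mM Tris-HCl pH 7.5, 30 mM MgCl2, 0.1 mM EGTA, BSA), following 1 hr compound preincubation; 1 uM isotope-labelled product standard.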

[2] = molecular target: Protein phosphatase 1D (Homo sapiens) (UniProt O15297); assay: Rhodamine-PBP qHTS Assay for Modulators of WT P53-Induced Phosphatase 1 (WIP1) (AID 1347425); conditions: recombinant WIP1, Rhodamine-PBP phosphate fluorescence, real-time; series mostly up to 57.5 µM; note: % of control where 0% means no effect
Outline: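 Steps: enzyme with Rh-PBP sensor and compounds, room-temperature incubation of 1 hr, baseline read, addition of VEPPL-pS-QETFS (10 uM final), kinetic fluorescence reads at 525/598 nm. Activity equals final minus baseline signal.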

[3] = Primary qHTS for inhibitors of La Crosse Virus (LACV) - induced cell death in SH-SY5Y cells (AID 1508616); conditions: SH-SY5Y LACV cytopathicity rescue, ATP luminescence, 6 d; series mostly up to 4.29 µM;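 note: top concentration of the series differs between compounds; 0% = infected DMSO wells and 100% = uninfected DMSO wells; higher means more rescue of cells from virus-induced death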
Outline: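 SH-SY5Y, 6000 cells/well; cpd via pin tool in DMSO; LACV 0.01 MOI; 6 d 37C 5% CO2; ATPLite, 5 min RT; luminescence normalized to ±virus DMSO controls.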

[4] = molecular target: Calcium and integrin-binding protein 1 (Homo sapiens) (UniProt Q99828); assay: Primary qHTS for Identification of Calcium Integrin Binding Protein 1 (CIB1) Competitor (AID 1508620); conditions: CIB1-GST / FITC-alphaIIb peptide fluorescence polarization; series mostly up to 114 µM;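 note: GST tagged CIB1 binding a fluorescein labelled alphaIIb integrin peptide tracer; top concentration of the series differs between compounds; % is set by controls: 0 for no effect and ±100 for the full control effect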
Outline: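 CIB1-GST (1 uM final) and compound incubated 15 min at room temperature before adding FITC-alphaIIb peptide tracer (100 nM final). Competition for binding read by fluorescence polarization (ex 480, em 540) after another 15 min at room temperature.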

[5] = Primary qHTS for small molecule stabilizers of the endoplasmic reticulum resident proteome: Secreted ER Calcium Modulated Protein (SERCaMP) assay (AID 1508630); conditions: SH-SY5Y GLuc-SERCaMP (Gaussia luciferase released on ER calcium loss) secretion, thapsigargin, luminescence; series mostly up to 38.4 µM; note: % is set by controls: 0 for no effect and ±100 for the full control effect
Outline: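 The SH-SY5Y reporter protocol was run at 3 concentrations up to 38.3 uM (primary) or 11 concentrations (follow-up): 16 h compound, 100 nM thapsigargin for 4 h, then extracellular luciferase luminescence.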

[6] = Confirmatory qHTS for small molecule stabilizers of the endoplasmic reticulum resident proteome: Secreted ER Calcium Modulated Protein (SERCaMP) assay (AID 1508628); conditions: SERCaMP secreted luciferase ER calcium/proteostasis reporter; series mostly up to 76.3 µM; note: potency is the fitted concentration of half-maximal effect; nearly all actives have a fitted effect of over 40% in size
Outline: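 Reporter secretion upon ER calcium depletion (100 nM thapsigargin, 4 h, 37C) is measured as medium luminescence with coelenterazine, after 16 h compound pretreatment of SH-SY5Y-GLuc-SERCaMP cells; primary at three concentrations up to 38.3 uM, follow-up at 11 (up to 76.6 uM).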

Protein phosphatase 1D (Homo sapiens), sequence (O15297 whole entry, looked up): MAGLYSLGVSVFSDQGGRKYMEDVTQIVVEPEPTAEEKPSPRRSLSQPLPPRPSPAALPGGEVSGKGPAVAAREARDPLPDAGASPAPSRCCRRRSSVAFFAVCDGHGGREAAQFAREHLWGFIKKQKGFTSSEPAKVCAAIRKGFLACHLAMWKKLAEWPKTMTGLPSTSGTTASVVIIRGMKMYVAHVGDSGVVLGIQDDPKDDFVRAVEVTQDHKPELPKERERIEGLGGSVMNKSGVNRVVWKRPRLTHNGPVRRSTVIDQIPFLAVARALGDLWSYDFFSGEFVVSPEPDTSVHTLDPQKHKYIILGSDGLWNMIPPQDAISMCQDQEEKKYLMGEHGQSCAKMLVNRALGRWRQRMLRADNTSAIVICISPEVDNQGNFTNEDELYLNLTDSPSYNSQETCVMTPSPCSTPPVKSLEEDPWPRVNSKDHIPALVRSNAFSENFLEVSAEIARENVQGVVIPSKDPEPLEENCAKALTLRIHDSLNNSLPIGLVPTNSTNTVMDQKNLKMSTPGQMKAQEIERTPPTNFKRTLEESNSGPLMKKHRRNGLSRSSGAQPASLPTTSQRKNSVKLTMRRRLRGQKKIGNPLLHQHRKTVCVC
Calcium and integrin-binding protein 1 (Homo sapiens), sequence (Q99828 whole entry, looked up): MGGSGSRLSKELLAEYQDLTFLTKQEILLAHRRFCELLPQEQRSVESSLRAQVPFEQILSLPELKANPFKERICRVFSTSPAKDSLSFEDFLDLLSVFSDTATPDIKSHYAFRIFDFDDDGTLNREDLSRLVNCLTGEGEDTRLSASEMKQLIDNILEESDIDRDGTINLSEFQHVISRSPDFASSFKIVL

CN[C@@H]1[C@H](O)[C@H](NC)[C@H]2O[C@@]3(O)C(=O)C[C@@H](C)O[C@H]3O[C@@H]2[C@H]1O
inactive: outcome [1] | outcome [2] | outcome [3] | outcome [4] | outcome [5]

COc1cc(C(=O)NCCCCCC(=O)O)cc(OC)c1OC
inactive: outcome [1] | outcome [2] | outcome [4]

Cc1cccc(C(=O)O)c1O
inactive: outcome [1] | outcome [2] | outcome [3] | outcome [4] | outcome [5]

O=C(c1ccccc1)C(O)c1ccccc1 (stereo not given)
inactive: outcome [1] | outcome [2] | outcome [3] | outcome [5]

CNCc1ccccc1
inactive: outcome [1] | outcome [2] | outcome [3] | outcome [4] | outcome [5]

C[N+](C)(C)CC[N+]1(C)Cc2c(Cl)c(Cl)c(Cl)c(Cl)c2C1
inactive: outcome [1] | outcome [2] | outcome [3] | outcome [4] | outcome [5]

CCC(C)(CN(C)C)OC(=O)c1ccccc1 (stereo not given)
inactive: outcome [1] | outcome [2] | outcome [4]

NS(=O)(=O)c1cc2c(cc1C(F)(F)F)NCNS2(=O)=O
inactive: outcome [1] | outcome [2] | outcome [3] | outcome [4] | outcome [5]

Nc1ccncc1N
inactive: outcome [1] | outcome [2] | outcome [3] | outcome [5]

CCCCC1(COC(=O)CCC(=O)O)C(=O)N(c2ccccc2)N(c2ccccc2)C1=O
inactive: outcome [1] | outcome [2] | outcome [3] | outcome [4] | outcome [5]

O=C1CC[C@@H](C(=O)O)N1
inactive: outcome [1] | outcome [2] | outcome [3] | outcome [5]

O=C(NCC(O)CO)c1c(I)c(C(=O)NCC(O)CO)c(I)c(N(CCO)C(=O)CO)c1I (stereo not given)
inactive: outcome [1] | outcome [2] | outcome [3] | outcome [4] | outcome [5]

Nc1ncnc(Nc2ccccc2)n1
inactive: outcome [1] | outcome [2] | outcome [3] | outcome [4] | outcome [5]

COc1ccccc1OC(=O)Oc1ccccc1OC
inactive: outcome [1] | outcome [2] | outcome [3] | outcome [4] | outcome [5]

NNC(=O)CP(=O)(c1ccccc1)c1ccccc1
inactive: outcome [1] | outcome [2] | outcome [3] | outcome [4] | outcome [5]

O=c1[nH]c(=O)c2ccccc2o1
inactive: outcome [1] | outcome [2] | outcome [3] | outcome [4] | outcome [5]

CCN(CC)S(=O)(=O)c1ccc(C(=O)O)cc1
inactive: outcome [1] | outcome [2] | outcome [3] | outcome [4] | outcome [5]

CC[N+](C)(CC)CCOC(=O)C1c2ccccc2Oc2ccccc21
inactive: outcome [1] | outcome [2] | outcome [4]

CCOC(=O)[C@H](CCc1ccccc1)N[C@@H](C)C(=O)N1Cc2cc(OC)c(OC)cc2C[C@H]1C(=O)O
inactive: outcome [1] | outcome [2] | outcome [3] | outcome [4] | outcome [5]

CC(=O)Nc1ccccc1
inactive: outcome [1] | outcome [2] | outcome [3] | outcome [4] | outcome [5]

COc1ccc(C(=O)NCc2ccc(OCCN(C)C)cc2)cc1OC
inactive: outcome [1] | outcome [2] | outcome [3] | outcome [4] | outcome [5]

COC(=O)c1ccc(O)cc1
inactive: outcome [1] | outcome [2] | outcome [3] | outcome [5]

CCCCCCCCCCCCCCCCN
inactive: outcome [1] | outcome [2] | outcome [3] | outcome [4] | outcome [5]

CCCNC(C)(C)COC(=O)c1ccccc1
inactive: outcome [1] | outcome [2] | outcome [3] | outcome [4] | outcome [5]

C[C@@H](N)C(=O)O
inactive: outcome [1] | outcome [2] | outcome [3] | outcome [4] | outcome [5]

O=C(Cn1ccnc1[N+](=O)[O-])NCCO
inactive: outcome [1] | outcome [2] | outcome [3] | outcome [4] | outcome [5]

CC(C(=O)O)c1ccc2c(c1)Cc1cccnc1O2 (stereo not given)
inactive: outcome [1] | outcome [2] | outcome [3] | outcome [4] | outcome [5]

CC(C)(C)NCC(O)COc1cccc2c1CCC(=O)N2 (stereo not given)
inactive: outcome [1] | outcome [2] | outcome [3] | outcome [4] | outcome [5]

NCc1ccc(S(N)(=O)=O)cc1
inactive: outcome [1] | outcome [2] | outcome [3] | outcome [5]

O=C(CCBr)N1CCN(C(=O)CCBr)CC1
inactive: outcome [1] | outcome [2] | outcome [3] | outcome [4] | outcome [5]

CN(C/C=C/C#CC(C)(C)C)Cc1cccc2ccccc12
inactive: outcome [1] | outcome [2] | outcome [3] | outcome [4] | outcome [5]

CCOC(=O)OC(C)OC(=O)[C@@H]1N2C(=O)[C@@H](NC(=O)[C@H](N)c3ccccc3)[C@H]2SC1(C)C (stereo not given in full)
inactive: outcome [1] | outcome [2] | outcome [4]

C[C@@H](c1ncncc1F)C(O)(Cn1cncn1)c1ccc(F)cc1F (stereo not given in full)
inactive: outcome [1] | outcome [2] | outcome [3] | outcome [4] | outcome [5]

CCc1cccc(CC)c1NC(=O)CN(CC(=O)O)CC(=O)O
inactive: outcome [1] | outcome [2] | outcome [4] | outcome [5]

Cn1c(=O)c2c(ncn2CCO)n(C)c1=O
inactive: outcome [2] | outcome [3] | outcome [4] | outcome [5]

CC(=O)N[C@@H](Cc1ccc(O)cc1)C(=O)O
inactive: outcome [2] | outcome [3] | outcome [4] | outcome [5]

C/C(=C(\CCO)SS/C(CCO)=C(\C)N(C=O)Cc1cnc(C)nc1N)N(C=O)Cc1cnc(C)nc1N
inactive: outcome [1] | outcome [2] | outcome [4] | outcome [5]

CCCCCCCC(=O)OCC(COC(=O)CCCCCCC)OC(=O)CCCCCCC
inactive: outcome [1] | outcome [2] | outcome [4] | outcome [5]

O=C(O)[C@@H]1[C@H]2C[C@H]3c4[nH]c5ccccc5c4CCN3C[C@@H]2CC[C@@H]1O
inactive: outcome [2] | outcome [5]

O=C(O)Cn1c(C(=O)Nc2nc(-c3ccccc3Cl)cs2)cc2ccccc21
inactive: outcome [3] | outcome [4]

Cc1c(Cn2ccnc2)c2ccccc2n1CCC(=O)O
inactive: outcome [1] | outcome [2] | outcome [4] | outcome [5]

NS(=O)(=O)c1cc(-c2nn[nH]n2)c(NCc2cccs2)cc1Cl
inactive: outcome [1] | outcome [3] | outcome [4] | outcome [5]

O=C(O)c1cc(=O)c2ccccc2o1
inactive: outcome [1] | outcome [2] | outcome [4] | outcome [5]

COc1ccc2cc(CCC(C)=O)ccc2c1
inactive: outcome [1] | outcome [2] | outcome [4] | outcome [5]

CN1C(=O)CC(c2ccccc2)C1=O (stereo not given)
inactive: outcome [1] | outcome [2] | outcome [4] | outcome [5]

Nc1ncnc2c1ncn2[C@@H]1O[C@H](COP(=O)(O)O)[C@@H](O)[C@H]1O
inactive: outcome [1] | outcome [2] | outcome [4] | outcome [5]

CC[C@]12CCCN3CCc4c(n(c5ccccc45)[C@@](O)(C(=O)OC)C1)[C@@H]32
inactive: outcome [1] | outcome [2] | outcome [4] | outcome [5]

O=C1c2ccccc2C(=O)C1c1ccc(Br)cc1
inactive: outcome [3] | outcome [4] | outcome [5]

O=C1c2cccc(O)c2C(=O)c2c(O)cccc21
inactive: outcome [1] | outcome [2] | outcome [5]

CC(=O)N(CC(O)CO)c1c(I)c(C(=O)NCC(O)CO)c(I)c(C(=O)NCC(O)CO)c1I (stereo not given)
inactive: outcome [1] | outcome [2] | outcome [4]

Cc1ncc(CO)c(CN)c1O
inactive: outcome [1] | outcome [2] | outcome [4]

CCCCCCCCCCOc1cc2c(=O)c(C(=O)OCC)c[nH]c2cc1OCC
inactive: activity change, negative = inhibition [1] 14.2% [at 6.17 µM] | activity change, negative = inhibition [2] 9.27% [at 4.81 µM] | activity change, negative = inhibition [4] 6.25% [at 12.4 µM] | activity change, negative = inhibition [5] 2.46% [at 3.88 µM]

CN1C[C@@H]2C[C@H]1CN2c1cc2c(cc1F)c(=O)c(C(=O)O)cn2C1CC1
inactive: outcome [1] | outcome [2] | outcome [5]

CC1(C)[C@@H](OC(=O)CCC(=O)O)CC[C@]2(C)[C@H]3C(=O)C=C4[C@@H]5C[C@@](C)(C(=O)O)CC[C@]5(C)CC[C@@]4(C)[C@]3(C)CC[C@@H]12
inactive: outcome [3] | outcome [5]

c1ccc2[nH]ccc2c1
inactive: outcome [1] | outcome [2] | outcome [4]

O=C(/C=C/c1ccc(O)c(O)c1)O[C@@H]1C[C@@](OC(=O)/C=C/c2ccc(O)c(O)c2)(C(=O)O)C[C@@H](O)[C@@H]1O
inactive: outcome [1] | outcome [2] | outcome [4] | outcome [5]

CO[C@@]1(NC(=O)C(C(=O)O)c2ccc(O)cc2)C(=O)N2C(C(=O)O)=C(CSc3nnnn3C)CO[C@@H]21 (stereo not given in full)
inactive: outcome [1] | outcome [2] | outcome [4]

OC(CCN1CCCC1)(c1ccccc1)C1CCCCC1 (stereo not given)
active: Potency [6] 3.98 µM
inactive: outcome [2] | outcome [3]

COc1ccc(O)cc1
inactive: outcome [1] | outcome [2] | outcome [4]

Cc1c(NC(C)C)c(=O)n(-c2ccccc2)n1C
inactive: outcome [1] | outcome [2] | outcome [4]

CN1CC(=O)NC1=N
inactive: outcome [1] | outcome [2] | outcome [4]

CC(C)(C)C(=O)OCOC(=O)[C@@H]1N2C(=O)[C@@H](NC(=O)[C@H](N)c3ccccc3)[C@H]2SC1(C)C
inactive: outcome [1] | outcome [2] | outcome [4] | outcome [5]

O=C(O)c1ccccc1OP(=O)(O)O
inactive: outcome [1] | outcome [4]

CN[C@@H]1[C@@H](O)[C@@H](O[C@@H]2[C@H](O)[C@H](O[C@H]3OC(CN)=CC[C@H]3N)[C@@H](N)C[C@H]2N)OCC1(C)O (stereo not given in full)
inactive: outcome [1] | outcome [2] | outcome [4]

Cc1cccc(Nc2ccccc2C(=O)O)c1C
inactive: outcome [1] | outcome [2] | outcome [4] | outcome [5]

Cc1ccc(C(C)C)c(O)c1
inactive: outcome [1] | outcome [2] | outcome [4]

CCCCCC(N)=O
inactive: outcome [1] | outcome [2] | outcome [4] | outcome [5]

CC(=O)Nc1ccc(C(=O)O)cc1
inactive: outcome [1] | outcome [2] | outcome [4]

CCCCCCCCCCCCCCCCC(C(=O)O)C(O)(CC(=O)O)C(=O)O (stereo not given)
inactive: outcome [2] | outcome [3] | outcome [4] | outcome [5]

CC1CC(OC(=O)c2ccccc2O)CC(C)(C)C1 (stereo not given)
inactive: outcome [1] | outcome [2] | outcome [4] | outcome [5]

COc1ccc(-c2cc(=O)c3c(O)cc(O[C@@H]4O[C@H](CO[C@@H]5O[C@@H](C)[C@H](O)[C@@H](O)[C@H]5O)[C@@H](O)[C@H](O)[C@H]4O)cc3o2)cc1O
inactive: outcome [1] | outcome [2] | outcome [5]

CN1C(C)(C)CCCC1(C)C
inactive: outcome [1] | outcome [2] | outcome [4] | outcome [5]
